In assay [1] the target is Cellular tumor antigen p53 (Homo sapiens) (UniProt P04637). As to the kind of experiment: Primary qHTS for small molecule compounds that upregulate eGFP-tagged delta133p53alpha (in N-terminal) cells. (AID 2060322). Also: nearly all actives have a fitted effect of over 75% in size. Also: potency is read from the fitted curve at half-maximal effect.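 As to activation: cells pre-induced with doxycycline then dosed without doxycycline; 0% = DMSO vehicle and 100% = reference activator.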 The conditions noted are these: NCI-H358 eGFP-delta133p53alpha fluorescence, 24 h; activation: hits give high values. The method in brief:
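NCI-H358 cells pre-induced 24 h with 10 ng/ml doxycycline for eGFP-delta133p53alpha, plated dox-free and exposed 24 h at 37C to titrated compounds. Fixed, Hoechst-stained; gated GFP peak intensity by laser scanning cytometry, normalized to DMSO (0%) and 57.5 uM 5-azacytidine (100%).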

Assay [2] addresses Aldehyde dehydrogenase, mitochondrial (Homo sapiens) (UniProt P05091). As to the kind of experiment: qHTS for Inhibitors of the Aldehyde Dehydrogenase Family (ALDH2) Primary screen (AID 2061308).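 Also: plate controls were vehicle for no effect and reference inhibitor for full effect; nearly all actives have a fitted effect of over 55% in size.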 The conditions noted are these: ALDH2 enzyme inhibition qHTS, 1536-well; series mostly up to 56 µM.
The target of assay [3] is Retinaldehyde dehydrogenase 3 (Homo sapiens) (UniProt P47895). As to the kind of experiment: qHTS for Inhibitors of the Aldehyde Dehydrogenase Family (ALDH1A3) Primary screen (AID 2061315).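 Also: plate controls were DMSO vehicle for no effect and reference inhibitor for full effect.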 The note with it: ALDH inhibition qHTS; series mostly up to 56 µM.

Several values for one entry are separate records, joined by “and”; a condition that tells them apart may be missing. Identical values can stand only once. Records with an inconclusive call do not appear. Unmarked numbers belong to inactive results. Activity calls are given as the source filed them. Calls follow the shape of the dose curve; as a rule, active = well fitted curve in the direction sought with a large enough effect; inconclusive = small, poorly fitted or top-dose-only effect, or another doubt; inactive = no such curve, though single readings can be large; an effect the other way counts as inactive or inconclusive. Peptide text beside a SMILES is read from it.

Cellular tumor antigen p53 (Homo sapiens), sequence (P04637 whole entry, looked up): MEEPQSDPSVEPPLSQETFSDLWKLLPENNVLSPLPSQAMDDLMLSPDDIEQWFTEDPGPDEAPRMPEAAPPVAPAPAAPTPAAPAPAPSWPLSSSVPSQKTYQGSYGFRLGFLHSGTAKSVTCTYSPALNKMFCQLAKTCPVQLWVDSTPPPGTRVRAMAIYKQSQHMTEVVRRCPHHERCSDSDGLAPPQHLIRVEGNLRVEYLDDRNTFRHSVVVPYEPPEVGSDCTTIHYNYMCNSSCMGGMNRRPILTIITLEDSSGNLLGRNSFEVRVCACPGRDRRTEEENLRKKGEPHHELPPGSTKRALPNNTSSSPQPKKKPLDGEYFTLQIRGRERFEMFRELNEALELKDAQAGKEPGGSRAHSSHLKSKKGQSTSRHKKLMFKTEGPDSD

Regarding `CC(=O)OC12CC(C)C(O)C1/C=C(/COC1OC(CO)C(O)C(O)C1O)CCC1C(/C=C(\C)C2=O)C1(C)C` (stereo not given), the activation in assay [1] was -9.16%. The Potency result in assay [2] and in assay [3] was “inactive” throughout.

In the case of `CC1=C2C=C(CO)C(CO)CCC2(C)CCC1=O` (stereo not given), in assay [1], the activation is 3.82%. In addition, the Potency entry in assay [2] and in assay [3] was “inactive” in each case.

Turning to `C/C=C(\C)C1C(C)=CC2CCC(OS(=O)(=O)O)C(C)C2C1/C=C/C=C/C(=O)O` (stereo not given), in assay [1], the activation is 0.893%. Also, the Potency entry in assay [2] and in assay [3] was “inactive” throughout.

Consider `CC1(C)CCC2(C(=O)O)C(O)CC3(C)C(=CCC4C5(C)CCC(OC6OC(CO)C(O)C(O)C6OC6OC(CO)C(O)C(O)C6OC6OCC(O)(CO)C6O)C(C)(C)C5CCC43C)C2C1` (stereo not given), for which the activation in assay [1] was -18.3%. In addition, the Potency result in assay [2] and in assay [3] was “inactive” throughout.

Regarding `CC(=O)O[C@@H]1[C@@H](OC(=O)/C=C/c2ccccc2)[C@H](C)O[C@@H](O[C@H]2[C@@H]3C=CO[C@@H](O[C@@H]4O[C@H](CO)[C@@H](O)[C@H](O)[C@H]4O)[C@@H]3[C@@]3(CO)O[C@@H]23)[C@@H]1OC(C)=O`, the activation in assay [1] is -3.82%. Besides, the Potency entry in assay [2] and in assay [3] was “inactive” in each case.

Turning to `Cc1cnn(-c2ccccc2)c1NC(=O)COCc1ccccc1`, the activation in assay [1] is 0.333%. The Potency result in assay [2] and in assay [3] was “inactive” in each case.

As to `CC[C@@H](O)C[C@@H]1C(C)=C[C@@H]2CCCC[C@@H]2[C@@]1(C)C(=O)O`, the activation in assay [1] is -6.87%. The Potency result in assay [2] and in assay [3] was “inactive” throughout.

In the case of `COC1C=C(C)C(O)(CO)C2(C)CCCC(C)(C)C12` (stereo not given), in assay [1], the activation was 13%. Further, the Potency entry in assay [2] and in assay [3] was “inactive” in each case.

For `COc1cc(-c2cc(-c3cccc(O)c3)cnc2N)cc(OC)c1OC`, the Potency in assay [1] was 16.9 µM (active). Besides, the Potency result in assay [2] and in assay [3] was “inactive” in each case.

On to `CC1NC(=O)CNC(=O)C(C(C)C)NC(=O)C2CCCN2C(=O)C(C(C)C)NC(=O)C(Cc2c[nH]c3ccccc23)NC1=O` (stereo not given) (cyclo(GAWVPV); configuration not given here), for which, in assay [1], the activation is 3.57%. In addition, the Potency entry in assay [2] and in assay [3] was “inactive” throughout.

As for `Cc1ccccc1N1CCN(S(=O)(=O)C[C@]23CC[C@H](C[C@@H]2NC(=O)[C@@H](N)CCS(C)(=O)=O)C3(C)C)CC1`, in assay [1], the activation was 3.67%. Also, the Potency entry in assay [2] and in assay [3] was “inactive” in each case.

For `CC(=O)O[C@@H]1[C@H](O[C@@H]2O[C@@H](CO)[C@H](O)[C@H]2O)[C@@H](O[C@@H]2O[C@@H](C)[C@H](O[C@@H]3OC[C@@H](O)[C@H](O)[C@H]3O)[C@@H](O)[C@H]2O)[C@H](OC(=O)[C@]23CCC(C)(C)C[C@H]2C2=CCC4[C@@]5(C)CC[C@H](O[C@@H]6O[C@H](C(=O)O)[C@@H](O)[C@H](O)[C@H]6O[C@@H]6O[C@H](CO)[C@H](O)[C@H](O)[C@H]6O)[C@@](C)(C=O)C5CC[C@@]4(C)[C@]2(C)CC3)O[C@@H]1C` (stereo not given in full), in assay [1], the activation was -13.7%. In addition, the activity change, negative = inhibition is 4.21% [at 11.2 µM] in assay [2] and 3.44% [at 11.2 µM] in assay [3].

Consider `O=C(/C=C/c1ccc(O)cc1)OCC1=C[C@@H](O)[C@@H]2C=CO[C@@H](O[C@@H]3O[C@H](CO)[C@@H](O)[C@H](O)[C@H]3O)[C@H]12`, for which the activation in assay [1] was -9.16%. The Potency entry in assay [2] and in assay [3] was “inactive” in each case.

On to `CCOC(=O)c1ccc(OCCN2C[C@H](O)[C@@H](O)[C@H](O)[C@H]2CO)cc1`, for which the activation in assay [1] was -6.33%. The Potency result in assay [2] and in assay [3] was “inactive” each time.

`O=C1c2c(O[C@@H]3O[C@H](CO)[C@@H](O)[C@H](O)[C@H]3O)cc(O)cc2OC1(O)Cc1ccc(O)cc1` (stereo not given in full): in assay [1], the Potency is 10.4 µM (active). Moreover, the Potency result in assay [2] and in assay [3] was “inactive” in each case.

For `CC(C#N)C(C)O[C@@H]1O[C@H](CO)[C@@H](O)[C@H](O)[C@H]1O` (stereo not given in full), the activation in assay [1] was 24.1%. Also, the Potency entry in assay [2] and in assay [3] was “inactive” in each case.

As for `C[C@H](NC(=O)C(C)(C)Oc1ccc(C(F)(F)F)cn1)[C@@H](Cc1ccc(Cl)cc1)c1cccc(C#N)c1`, in assay [1], the activation is 5.36%. Also, the Potency entry in assay [2] and in assay [3] was “inactive” throughout.

Regarding `CC[C@]12CCCN3CCc4c(n(c5ccccc45)C(=O)C1)[C@@H]32`, the Potency in assay [1] is 13.8 µM (active) and 10.7 µM (active). Besides, the Potency entry in assay [2] and in assay [3] was “inactive” each time.

For `C=C(C)C1CCC2(C(=O)O[C@@H]3O[C@H](CO[C@@H]4O[C@H](CO)[C@@H](O)[C@H](O)[C@H]4O)[C@@H](O)[C@H](O[C@@H]4O[C@@H](C)[C@H](O)[C@@H](O)[C@H]4O)[C@H]3O)CCC3(C(=O)O)C(CCC4C5(C)CCC(O)C(C)(C)C5CCC43C)C12` (stereo not given in full), the activation in assay [1] was -13.7%. Besides, the Potency result in assay [2] and in assay [3] was “inactive” in each case.

Consider `CCOC(=O)c1ccc(OCCC2CCN(c3ccc(C)nn3)CC2)cc1`, for which the activation in assay [1] was -17.9%. Also, the Potency entry in assay [2] and in assay [3] was “inactive” throughout.

For the origin of these results see PubChem BioAssay (NCATS).
